Assay results as given in PubChem BioAssay (NCATS).
Records with an inconclusive call do not appear. Entries that show only a call come without a potency. Active and inactive are the calls of the source. Unless noted, calls follow the shape of the dose curve; as a rule, active = well fitted curve in the direction sought with a large enough effect; inconclusive = small, poorly fitted or top-dose-only effect, or another doubt; inactive = no such curve, though single readings can be large; an effect the other way counts as inactive or inconclusive. Residues, ends and D or L forms follow the SMILES beside them. *: point of attachment. Cbz = O=C(OCc1ccccc1)*

Key:
[1] = Primary qHTS for small molecule stabilizers of the endoplasmic reticulum resident proteome: Secreted ER Calcium Modulated Protein (SERCaMP) assay (AID 1508630)
Method in brief: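 The SH-SY5Y reporter protocol was run at 3 concentrations up to 38.3 uM (primary) or 11 concentrations (follow-up): 16 h compound, 100 nM thapsigargin for 4 h, then extracellular luciferase luminescence.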

[2] = target: Calcium and integrin-binding protein 1 (Homo sapiens) (UniProt Q99828); test: Primary qHTS for Identification of Calcium Integrin Binding Protein 1 (CIB1) Competitor (AID 1508620);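 also: GST tagged CIB1 binding a fluorescein labelled alphaIIb integrin peptide tracer; top concentration of the series differs between compounds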
Calcium and integrin-binding protein 1 (Homo sapiens), sequence (Q99828 whole entry, looked up): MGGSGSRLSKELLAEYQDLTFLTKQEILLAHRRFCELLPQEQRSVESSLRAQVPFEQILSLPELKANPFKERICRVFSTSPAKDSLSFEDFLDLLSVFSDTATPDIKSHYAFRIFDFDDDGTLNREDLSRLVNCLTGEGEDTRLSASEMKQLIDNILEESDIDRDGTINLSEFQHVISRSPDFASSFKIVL
Method in brief: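 Fluorescence polarization competition: GST-tagged CIB1 (1 uM final) preincubated with compound 15 min at room temperature, then FITC-labelled alphaIIb peptide (100 nM final) added. After 15 min at room temperature, polarization read at Ex 480/Em 540.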

[3] = target: Cytochrome P450 2D6 (Homo sapiens) (UniProt P10635); test: Cytochrome P450 family 2 subfamily D member 6 (CYP2D6) small molecule antagonists: luciferase biochemical (cell-free) qHTS assay (AID 1645840; active = well fitted curve in the direction sought with a large enough effect in the repeat runs; an effect the other way counts as inactive or inconclusive; also: nearly all actives have a fitted effect of over 55% in size; also: potency is read from the fitted curve at half-maximal effect)
Cytochrome P450 2D6 (Homo sapiens), sequence (P10635 whole entry, looked up): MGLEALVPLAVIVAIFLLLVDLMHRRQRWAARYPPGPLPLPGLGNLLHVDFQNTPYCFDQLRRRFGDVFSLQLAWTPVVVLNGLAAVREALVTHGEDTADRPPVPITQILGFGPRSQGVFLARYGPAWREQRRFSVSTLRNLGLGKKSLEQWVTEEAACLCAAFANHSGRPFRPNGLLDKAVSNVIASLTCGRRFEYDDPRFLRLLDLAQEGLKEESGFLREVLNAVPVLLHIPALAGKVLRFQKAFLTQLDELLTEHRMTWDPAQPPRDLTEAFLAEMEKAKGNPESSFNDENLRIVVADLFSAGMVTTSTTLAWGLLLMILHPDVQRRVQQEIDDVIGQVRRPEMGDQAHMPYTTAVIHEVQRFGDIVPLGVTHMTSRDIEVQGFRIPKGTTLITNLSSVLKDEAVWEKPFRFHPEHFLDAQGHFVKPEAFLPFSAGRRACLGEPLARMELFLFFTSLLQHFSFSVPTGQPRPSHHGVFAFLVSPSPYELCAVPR
Method in brief: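 P450-Glo CYP2D6 system: proluciferin substrate converted by enzyme to luciferin, read by luminescence proportional to activity. Enzyme-substrate mix with compound 10 min at room temperature, then NADPH regeneration 1 h before detection reagent.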

SMILES	outcome [1]	Potency [2]	Potency [3]
Nc1cccc2c1C(=O)N(C1CCC(=O)NC1=O)C2=O (stereo unspecified)	inactive	–	–
COc1cccc2c1C(=O)c1c(O)c3c(c(O)c1C2=O)C[C@@](O)(C(C)=O)C[C@H]3O[C@H]1C[C@H](N)[C@H](O)[C@H](C)O1	inactive	–	–
C#Cc1cccc(Nc2ncnc3cc(OCCOC)c(OCCO)cc23)c1	inactive	inactive	8.49 µM (active)
COc1cc(CCc2cc(NC(=O)c3ccc(N4C[C@@H](C)N[C@@H](C)C4)cc3)n[nH]2)cc(OC)c1	inactive	inactive	–
CO[C@@H]1[C@@H](O)[C@H](O)[C@@H](n2c3c(Cl)cccc3c3c4c(c5c6cccc(Cl)c6[nH]c5c32)C(=O)NC4=O)O[C@@H]1CO	inactive	inactive	–
C[C@H](CCC(=O)O)[C@H]1CC[C@H]2[C@@H]3[C@H](O)C[C@@H]4C[C@H](O)CC[C@]4(C)[C@@H]3CC[C@]12C	inactive	inactive	–
C=C[C@@H]1CN2CCC1C[C@H]2[C@H](O)c1ccnc2ccc(OC)cc12 (stereo partly specified)	inactive	–	–
COc1ccc2c(c1OC)C(=O)OC2[C@H]1c2c(cc3c(c2OC)OCO3)CCN1C (stereo partly specified)	inactive	inactive	–
C[C@H]1COc2c(N3CCN(C)CC3)c(F)cc3c(=O)c(C(=O)O)cn1c23	inactive	–	–
Cc1cnc(Nc2ccc(CN3CCOCC3)cc2)nc1Nc1cccc(S(=O)(=O)NC(C)(C)C)c1	inactive	inactive	–
N#Cc1cc(NC(=O)Nc2nnc(-c3ccncc3)s2)ccc1-c1cn[nH]c1	inactive	inactive	–
CC1=C(C(=O)Nc2cc3cn[nH]c3cc2F)C(c2ccc(Cl)cc2F)N=C(c2ccnc(Cl)c2)N1 (stereo unspecified)	–	inactive	6.74 µM (active)
C[C@H](NCc1ccc2c(c1)nc(NC(=O)c1ccc(-c3cn[nH]c3)s1)n2CCc1ccccc1)C(C)(C)C	inactive	inactive	–
CC(=O)N1CCN(c2ccc(OCc3nn(C)c(C)c3-c3cccc4c(CCCOc5cccc6ccccc56)c(C(=O)O)n(Cc5cccnc5)c34)cc2)CC1	inactive	–	–
COc1cc(C)c(C=CC(C)=CC=CC(C)=CC(=O)O)c(C)c1C	inactive	inactive	inactive
COc1cccc2c1C(=O)c1c(O)c3c(c(O)c1C2=O)C[C@@](O)(C(=O)CO)C[C@@H]3O[C@H]1C[C@H](N)[C@H](OC2CCCCO2)[C@H](C)O1 (stereo partly specified)	inactive	–	–
CN1CCc2c(c3ccccc3n2Cc2ccc(C(=O)NO)cc2)C1	inactive	inactive	7.56 µM (active)
FC(F)c1nc2ccccc2n1-c1nc(N2CCOCC2)nc(N2CCOCC2)n1	inactive	inactive	–
O=C1CSC(=O)N1C(CCc1ccncc1)COc1ccc(-c2cccc([N+](=O)[O-])c2)cc1 (stereo unspecified)	inactive	inactive	inactive
Cc1cncc2cccc(S(=O)(=O)N3CCCN(C(=O)CN)C[C@@H]3C)c12	inactive	inactive	–
O=c1[nH]c(=O)n([C@H]2C[C@@H](O)[C@@H](CO)O2)cc1F	inactive	inactive	–
CCc1nc(-c2cccc(C)c2)c(-c2ccnc(NC(=O)c3ccccc3)c2)s1	inactive	inactive	–
CC(C)C[C@@H](C=O)NC(=O)[C@H](CC(C)C)NC(=O)[C@H](CC(C)C)NC(=O)OCc1ccccc1 (Cbz-Leu-Leu-Leu-aldehyde)	inactive	inactive	–
CCCNC(=O)[C@H]1O[C@H]1C(=O)N[C@H](C(=O)N1CCC[C@@H]1C(=O)OC)C(C)CC (stereo partly specified)	inactive	inactive	–
CCNC(=O)c1cc2c(-c3cc(OCCN4CCCC4)c(Cl)cc3Cl)nc(N)nc2s1	inactive	inactive	–
CC(C)Oc1ccc(C(=O)N[C@H](CNC(=O)CN(C)C)Cc2ccc(-c3cn4cccc([C@H](C)O)c4n3)cc2)cc1Cl	inactive	inactive	5.35 µM (active)
O=C(C=Cc1ccc(CN(CCO)CCc2c[nH]c3ccccc23)cc1)NO	inactive	inactive	–
O=C(NC1CC1)c1cccc(-c2ccc3c(NC(=O)C4CC4)n[nH]c3c2)c1	inactive	inactive	–
COc1cccc2c1C(=O)c1c(O)c3c(c(O)c1C2=O)C[C@@](O)(C(=O)CO)C[C@H]3O[C@H]1C[C@H](N)[C@H](O)[C@H](C)O1	inactive	–	–
